In PubChem BioAssay AID720517 (National Center for Advancing Translational Sciences (NCATS), 2013) one finds Potency data, which are given here for 101 compounds.

Records with an inconclusive call do not appear. A call without a number means that no potency is given here. The source made the active and inactive calls. Calls follow the shape of the dose curve; as a rule, active = well fitted activation curve with a large enough effect; inconclusive = small, poorly fitted or top-dose-only effect; inactive = flat fitted curve, though single readings scatter.

This test is described as follows: qHTS for Inhibitors of Cell Surface uPA Generation: FP59 Counterscreen for Cherry-picked Compounds. On the technique in general: Quantitative high-throughput screening tests each substance at several concentrations.
Potency is read from the fitted curve at half-maximal effect.

For the compound `C[C@@H](C(=O)Nc1ccc2ccccc2c1)[C@@H]1C[C@@]1(C)[C@@H](NC(=O)c1cccnc1)c1ccccc1`, the Potency result was “inactive”. The entry for `O=C(COC(=O)Cn1cnc2ccccc21)NCc1ccc(F)cc1` is “inactive”; for `C[C@H](CO)N1C[C@H](C)[C@H](CN(C)S(=O)(=O)c2cn(C)cn2)Oc2ccc(NC(=O)Nc3ccc(C(F)(F)F)cc3)cc2CC1=O` it is “inactive”; for `CCN(CC)S(=O)(=O)c1ccc(C(=O)Nc2nnc(COC)o2)cc1` it is “inactive”. Regarding `CCC(C)NC(=O)c1ccc2nc(-c3ccc(OC)c(OC)c3)c(-c3ccc(OC)c(OC)c3)nc2c1` (stereo unspecified), the Potency result is “inactive”. Regarding `O=C(CNS(=O)(=O)c1ccc(F)cc1)Nc1ccccc1`, the Potency result was “inactive”.

In the case of `COCCN1C(=O)C(=O)/C(=C(/O)c2ccc(S(=O)(=O)N3CCOCC3)cc2)C1c1cccc([N+](=O)[O-])c1` (stereo unspecified), the Potency result is “inactive”. For `Cc1cccn2c(CNCC(C)Oc3cccnc3)c(C(=O)N3CCOCC3)nc12` (stereo unspecified), the Potency entry is “inactive”. As for `CC(=O)c1ccc(N=C2SCCCN2C(=O)C2CCCCC2)cc1`, the Potency result was “inactive”. For the compound `CSc1ccccc1OCc1cc(C(=O)NCCCn2nc(C)cc2C)no1`, the Potency entry was “inactive”. With `COC(=O)c1c(NC(=O)c2c(OC)cccc2OC)sc2c1C(C(=O)OC)CC2` (stereo unspecified), the Potency entry is “inactive”. The same measure for `CCOc1ccc(/C=N/NC(=S)Nc2c(C)cccc2C)cc1`: “inactive”; for `O=C(NNC(=O)c1cccnc1)c1ccncc1`: “inactive”.

For `COCc1cc(C)nc2sc(C(=O)Nc3nccs3)c(N)c12`, the Potency result was “inactive”. Turning to `COc1ncnc(NS(=O)(=O)c2ccc(N)cc2)c1OC`, the Potency result is “inactive”. The entry for `CC(=O)c1c(C)n(-c2ccccc2Br)c2ccc(O)cc12` is “inactive”; for `Cc1[nH]c2ccccc2c1C(=O)C(C)OC(=O)c1ccccc1NCCO` (stereo unspecified) it is “inactive”.

As to `Cc1cc(C)c(NC(=O)Cn2nnc(C(=O)NCc3ccc4c(c3)OCO4)c2N)c(C)c1`, the Potency entry is “inactive”. Take `CCN(CC)S(=O)(=O)c1cc(NC(=O)COC(=O)C2CCC2)ccc1C`: the Potency result is “inactive”. As for `Cc1ccc2oc(C(=O)N(Cc3ccc(N(C)C)cc3)C3CCS(=O)(=O)C3)c(C)c2c1` (stereo unspecified), the Potency result was “inactive”. Regarding `CN(C(=O)CCn1c(=S)oc2ccccc21)c1ccc(F)cc1`, the Potency result was “inactive”.

On to `O=C(Nc1ccc2c(c1)CCC2)Nc1ccc2c(c1)OCO2`, for which the Potency result was “inactive”. Regarding `COc1ccc(CCNC(=O)CSc2nc(N)c3c(C)c(C)oc3n2)cc1OC`, the Potency entry is “inactive”. With `Fc1ccc(NC(=S)N2CCCC(c3ccccc3)=N2)cc1`, the Potency result was “inactive”.

Turning to `O=C(O)COc1ccccc1/C=N/NC(=O)CNC(=O)c1ccco1`, the Potency result is “inactive”.

On to `Cc1ccc(S(=O)(=O)N2CCOCC2)cc1NC(=O)CSc1nc(N)cc(N)n1`, for which the Potency entry is “inactive”. As for `CCC(=O)Nc1nc(-c2cc([N+](=O)[O-])cs2)cs1`, the Potency entry was “inactive”.

Turning to `COc1ccc(OC)c(NC(=O)C2CC2c2ccccc2)c1` (stereo unspecified), the Potency result is “inactive”. `CC(C)C(NC(=O)Cc1ccccc1)C(=O)N1CCN(c2cccc(Cl)c2)CC1` (stereo unspecified): the Potency entry is “inactive”. In the case of `CCN(CC)S(=O)(=O)c1ccc(C(=O)Nc2cccc(C)c2)cc1`, the Potency entry was “inactive”. Regarding `Cc1cc(C)c(S(=O)(=O)N2CCCOC2CNC(=O)C(=O)NCc2cccs2)c(C)c1` (stereo unspecified), the Potency entry was “inactive”.

With `O=C(c1ccccn1)C1CCCN(Cc2cn[nH]c2-c2cc3ccccc3o2)C1` (stereo unspecified), the Potency result is “inactive”.

As for `CC1=C(C(=O)OCc2ccccc2)C(c2cccc([N+](=O)[O-])c2)NC(=O)N1` (stereo unspecified), the Potency result is “inactive”. For `Cc1ccc(/C=N/NC(=O)c2ccc3nc[nH]c3c2)s1`, the Potency result is “inactive”.

For `COc1ccccc1NC(=O)Cn1ncc2c1-c1ccccc1OC2`, the Potency result was “inactive”. Take `Cc1c(NC(=S)Nc2ccc(Cl)cc2)c(=O)n(-c2ccccc2)n1C`: the Potency result was “inactive”. The entry for `CC(C)c1ccc(C2/C(=C(\O)c3ccc4c(c3)OCCO4)C(=O)C(=O)N2CCN2CCOCC2)cc1` (stereo unspecified) is “inactive”; for `Cc1cc(C)n2c(SCC#N)nnc2n1` it is “inactive”. As to `C=CS(=O)(=O)c1ccc(Oc2ccc(S(=O)(=O)C=C)cc2)cc1`, the Potency is 52.1 µM (active). `Cc1ccc(NS(=O)(=O)c2c(C)nc3sccn3c2=O)c(C)c1`: the Potency result is “inactive”. With `CN(/N=C/c1cc(Cl)cc(Cl)c1O)C(=S)NC(C)(C)C`, the Potency result was “inactive”. For the compound `O=C(N/N=C/c1cccnc1)c1ccccc1[N+](=O)[O-]`, the Potency entry was “inactive”. The same measure for `Cc1ccc(S(=O)(=O)N(C)c2ccc(OC(=O)c3ccc(=O)[nH]c3)cc2)cc1`: “inactive”; for `Cc1cccc(N2CCN(Cc3ccc(Br)o3)CC2)c1C`: “inactive”. The same measure for `Cc1ccc(Nc2nc(Cl)c(C=O)s2)cc1`: “inactive”; for `CCOc1cc(S(=O)(=O)NC2CC(C)(C)NC(C)(C)C2)ccc1Cl`: “inactive”; for `Cc1ccccc1C(=O)NCC(=O)Nc1ccc(C)c(S(=O)(=O)N2CCCCCC2)c1`: “inactive”.

In the case of `Cc1ccc(S(=O)(=O)N2CCOCC2)cc1C(=O)OC1CCOC1=O` (stereo unspecified), the Potency result was “inactive”.

Consider `O=C(CN1CCCC1)Nc1cccc(Cl)c1Cl`, for which the Potency entry is “inactive”. On to `COc1ccc(C(=O)NCC(=O)N/N=C/c2c(C)[nH]c3ccccc23)cc1`, for which the Potency entry was “inactive”. On to `O=C(c1cc(COc2c(F)cccc2F)on1)N1CCc2ccccc2C1`, for which the Potency entry is “inactive”. For the compound `Cc1nc(SCC(=O)NCCN2C(=O)CSC2=O)nc(C)c1C`, the Potency entry was “inactive”. The same measure for `CC(=O)c1cccc(NC(=O)N2C3CCC2CC(O)(c2cccnc2)C3)c1` (stereo unspecified): “inactive”; for `O=C(O)CC1(CC(=O)NCc2ccc(Cl)cc2)CCCCC1`: “inactive”; for `COc1ccc(C(=O)N2CCN(c3ccc(C(C)=O)cc3)CC2)cc1S(=O)(=O)N1CCCC1`: “inactive”. In the case of `O=C(/C=C/c1cccc(F)c1)Nc1cc(S(=O)(=O)N2CCOCC2)ccc1Cl`, the Potency result is “inactive”. For the compound `Cc1ccccc1-c1nnc(SCC(=O)NCC2CCCO2)o1` (stereo unspecified), the Potency entry was “inactive”.

`O=C(NCCCn1cccn1)C1CCC(=O)N(Cc2ccccc2F)C1` (stereo unspecified): the Potency result is “inactive”. `CC(C)(O)C#Cc1ccc(C(=O)N2CCCC(CCC(=O)NCc3ccccc3F)C2)cc1` (stereo unspecified): the Potency result was “inactive”. `Cc1cc2[nH]c(=O)c(=O)[nH]c2cc1S(=O)(=O)NC1CCC(C)CC1` (stereo unspecified): the Potency result is “inactive”. Consider `O=C(NC[C@H]1CCCO1)c1cccc2c1C(=O)c1ccc(-c3ccc(F)cc3OCc3ccccc3)cc1S2(=O)=O`, for which the Potency result was “inactive”.

`Clc1ccccc1N1CCN(c2ncnc3nc[nH]c23)CC1`: the Potency entry was “inactive”. Consider `COc1ccc(C2=NS(=O)(=O)N(C)C(C(=O)NCc3ccccn3)=C2)cc1`, for which the Potency entry is “inactive”. With `COc1ccc([C@@H]2[C@@H]3C(=O)N(C(C)(C)C)C(=O)[C@@H]3[C@]3(C)C(=O)N(c4cccc(Cl)c4)C(=O)N23)cc1`, the Potency result was “inactive”. For the compound `CCCn1c(N)c(C(=O)CSc2nnc(C3CC3)n2Cc2ccccc2)c(=O)[nH]c1=O`, the Potency result is “inactive”. The entry for `Cc1nnc2ccc(-c3ccc(NS(=O)(=O)c4ccc(Cl)s4)cc3)nn12` is “inactive”. The entry for `COc1ccc(NC(=O)CN2C(=O)CSc3ncccc32)cc1` is “inactive”; for `CN(CCO)c1ccc(C(C(=O)c2ccccc2)c2ccc(N(C)CCO)cc2)cc1` it is “inactive”; for `COCCNC(=S)N(CCc1c(C)[nH]c2ccccc12)Cc1ccco1` it is “inactive”. The same measure for `O=C1CCCc2ccccc2N1Cc1ccc(F)cc1`: “inactive”; for `CCOCCCn1c(SCC(=O)Nc2cc(OC)ccc2OC)nc2ccccc2c1=O`: “inactive”; for `CCN(C(=O)c1c(C)noc1C)c1c(N)n(Cc2ccccc2)c(=O)[nH]c1=O`: “inactive”.

As for `Cc1noc(C)c1COc1ccc(C(=O)N2CCN(S(=O)(=O)c3ccc(Cl)cc3)CC2)cc1`, the Potency result is “inactive”.

As for `COc1cc2c(cc1OC)CN(C(=O)c1ccc(-c3ccccc3)cc1)CC2`, the Potency result was “inactive”. Take `O=C(Cc1ccccc1)Nc1ccc(NC(=O)c2ccccc2)c(Cl)c1`: the Potency result is “inactive”.

Take `CC(=O)Nc1c2c(nn1-c1cccc(C)c1)CSC2`: the Potency result was “inactive”. Consider `CCc1ccc(N2CC(C(=O)Nc3ccc4c(c3)OCO4)CC2=O)cc1` (stereo unspecified), for which the Potency result is “inactive”.

Turning to `Cc1ccc([C@H]2C(C(=O)O)=CC[C@@H](c3cccc(C)c3)N2S(=O)(=O)c2ccc(C)cc2)cc1`, the Potency entry is “inactive”. Take `N#CCC(=O)N/N=C/c1ccc(OCC(=O)Nc2ccc(F)cc2)cc1`: the Potency result is “inactive”. Regarding `N/C(=N/OC(=O)c1ccccc1F)c1nonc1N`, the Potency entry was “inactive”.

`Cc1ccc(S(=O)(=O)NNC(=O)c2ccc(F)cc2)cc1`: the Potency result was “inactive”. Turning to `O=C(c1ccc(NC(=S)NCc2ccc(Cl)cc2)cc1)N1CCCCC1`, the Potency entry is “inactive”. Take `CCS(=O)(=O)N1CCC(C(=O)NCc2ccc(OC)cc2OC)CC1`: the Potency result is “inactive”. Regarding `CN(CC(=O)N(C)CC(=O)Nc1c(Cl)cccc1Cl)Cc1ccccc1F`, the Potency result was “inactive”.

`C=CC[n+]1c(/C=C/c2ccc(OC(C)=O)c(OC)c2)ccc2ccccc21`: the Potency result is “inactive”. The entry for `COc1ccc(C[C@@H]2OC3(C=CC(=O)C=C3)O[C@H]2Cc2ccc(OC)cc2)cc1` is “inactive”.

For the compound `CCOC(=O)c1c(NC(=S)NC)sc2c1CCCC2`, the Potency result was “inactive”. Consider `C[C@H](CO)N1C[C@H](C)[C@@H](CN(C)C(=O)Nc2ccccc2)Oc2c(NS(=O)(=O)c3ccccc3)cccc2C1=O`, for which the Potency entry was “inactive”.

For the compound `CCOC(=O)CN1C(=O)N[C@@H](c2ccccc2)C(C(C)=O)=C1C`, the Potency entry was “inactive”. Take `CCN(CC)CC(=O)Nc1sc2c(c1C(=O)c1ccccc1OC)CCC2`: the Potency is 16.5 µM (active). As to `CCCCCN(C(=O)CCC(=O)OCCOc1cccc(Cl)c1)c1c(N)n(CCCC)c(=O)[nH]c1=O`, the Potency result is “inactive”. `CCCN1CCN(C2CCCCC2NS(=O)(=O)c2ccc(Cl)cc2)CC1` (stereo unspecified): the Potency entry was “inactive”. Turning to `CCOCCOc1cc(NCc2ccccc2)c2ncn(C(C)C)c2c1`, the Potency entry is “inactive”. On to `CCN(CC)CCCn1c2c(c(SCC(=O)Nc3cccc4ccccc34)nc1=O)CCC2`, for which the Potency entry was “inactive”. Turning to `O=C(c1cc([N+](=O)[O-])cc([N+](=O)[O-])c1)N(c1ccccn1)c1ccccn1`, the Potency entry was “inactive”.

Turning to `O=[N+]([O-])c1cccc2c(N3CCOCC3)ccnc12`, the Potency entry is “inactive”. As for `Cc1nc(NC(=O)CSc2nnc(C3CC3)n2C)sc1C(=O)N(C)C`, the Potency entry was “inactive”. Consider `CCOc1ccc(NS(=O)(=O)c2coc(C(N)=O)c2)cc1`, for which the Potency result was “inactive”.

On to `Cc1ccc(S(=O)(=O)NCC(=O)OC(C)C(=O)NCc2ccc3c(c2)OCO3)cc1` (stereo unspecified), for which the Potency result was “inactive”. Consider `CCC(CC)Nc1ccc(C(CC(N)=O)NC(=O)Cc2ccc(Br)cc2)cc1[N+](=O)[O-]` (stereo unspecified), for which the Potency entry was “inactive”. With `COc1ccc(C(=O)OCC(=O)N(C)C2CCS(=O)(=O)C2)cc1S(=O)(=O)N(C)Cc1ccccc1` (stereo unspecified), the Potency result is “inactive”.
